According to PubChem BioAssay AID372 (MTDP, 2006):
About 770 (0.77%) of roughly 100,000 compounds were called active. No stated cut-off is given here; in the data, active means inhibition above about 50%; inactive means the rest. Shown is part of a subset that was picked to be rich in actives.

Each compound was assayed against Gag-Pol polyprotein (Human immunodeficiency virus type 1 group M subtype B (isolate HXB2)) (UniProt P04585) (assay: RNase H inhibition, HIV 1 Gag Pol polyprotein, FRET biochemical assay, screening (AID 372)). Conditions: HIV-1 RT RNase H, FRET RNA/DNA substrate fluorescence; at 10 µM; stronger effect = higher value.
With `Oc1cccc(-c2nc(-c3ccccc3)c(-c3ccc(Br)cc3)[nH]2)c1` the inhibition was 22% (inactive). In the case of `Cc1ccc2nc(-c3sc(=S)n(-c4ccccc4)c3N)[nH]c2c1`, the inhibition is reported as 21% (inactive). `Cc1cc(OCc2nc(-c3ccc(Cl)cc3Cl)no2)ccc1Br` was tested, and the inhibition was 7% (inactive). With `O=C(N/N=C/c1ccc2ccccc2c1)c1ccc(O)c(O)c1` the inhibition was 73% (active). For `O=C(Nc1ccc2oc(-c3ccc(F)cc3)nc2c1)c1cc(Br)ccc1Cl`, the inhibition was 2% (inactive). In the case of `COc1ccc(CN2CCN(Cc3ccccc3C(F)(F)F)CC2)cc1Br`, the inhibition is reported as 4% (inactive). With `Cc1cc(/C=C2/SC(=S)NC2=O)c(C)n1-c1ccc(Cl)c(Cl)c1` the inhibition was 53% (active). In the case of `COc1ccc(/C=C2/SC(=O)N(CC(=O)Nc3ccc(C)c(C)c3)C2=O)cc1OC`, the inhibition is reported as 22% (inactive). For `Cc1cc(/C=N/NC(N)=S)c(C)n1-c1cccc(Cl)c1`, the inhibition was 54% (active). `O=C1NC(=S)N(c2cccc(Cl)c2Cl)C(=O)/C1=C/c1ccc(Cl)cc1` was tested, and the inhibition was 10% (inactive). With `COc1ccc(C2NC(=S)NC(C)=C2C(=O)Nc2ccc(C)c(Cl)c2)cc1` (configuration not stated) the inhibition was 10% (inactive). For `COc1cccc(NC(=O)Nc2nnc(-c3ccccc3F)s2)c1`, the inhibition was 53% (active). For `O=C1NC(=O)N(Cc2ccco2)C(=O)/C1=C\c1cn(Cc2ccc(Cl)cc2)c2ccccc12`, the inhibition was 37% (inactive). With `Cc1ccc(OC(=O)Cn2c(=O)sc3cccc(Cl)c32)cc1C` the inhibition was 12% (inactive). For `O=C(Nc1nnc(Cc2ccc(Cl)cc2Cl)s1)Nc1ccc(Cl)cc1Cl`, the inhibition was 66% (active). For `O=C(Nc1cccc(C(F)(F)F)c1)c1cc([N+](=O)[O-])ccc1Cl`, the inhibition was 7% (inactive). For `COc1ccc(OCC(=O)Nc2ccc3oc(-c4ccncc4)nc3c2)cc1`, the inhibition was 14% (inactive). With `COc1cc(CN2CCN(Cc3ccc4c(c3)OCO4)CC2)c([N+](=O)[O-])cc1OC` the inhibition was 6% (inactive). In the case of `CCSc1nc(-c2ccccc2)nc(C(Cl)Cl)n1`, the inhibition is reported as 25% (inactive). For `O=C(NCCO)C(=O)Nc1ccc(Oc2ccccc2)cc1`, the inhibition was 6% (inactive). In the case of `Cc1cc(NC(=O)c2ccc(F)cc2)ccc1NC(=O)c1ccccc1`, the inhibition is reported as 0% (inactive). In the case of `Cc1ccc(-c2nc(N/N=C/c3ccccc3Cl)c3ccccc3n2)cc1`, the inhibition is reported as 58% (active). With `COc1cc(NC(=O)c2ccc(Cl)c([N+](=O)[O-])c2)ccc1NC(=O)c1ccco1` the inhibition was 5% (inactive). With `COc1ccc(OC)c(CNCc2ccc3c(c2)OCO3)c1` the inhibition was 6% (inactive). For `O=C(Nc1ccc(-c2ccc(NC(=O)c3ccccc3Cl)c(Cl)c2)cc1Cl)c1ccccc1Cl`, the inhibition was 51% (active). For `COc1cc(N2Cc3ccccc3C2)ccc1/C=C1\C(=O)NC(=O)N(Cc2ccco2)C1=O`, the inhibition was 51% (active). `CC(C)NS(=O)(=O)c1ccc(Br)cc1` was tested, and the inhibition was 0% (inactive). For `COc1ccccc1NC(=O)CCN1C(=O)/C(=C/c2ccc(C)cc2)SC1=S`, the inhibition was 11% (inactive). For `Cc1cc(C=C2C(=O)NC(=S)NC2=O)c(C)n1-c1cccc(Cl)c1`, the inhibition was 28% (inactive). With `O=C(Nc1ncccc1Cl)C1CCCO1` (configuration not stated) the inhibition was 18% (inactive). In the case of `COc1ccc2c(c1)-c1c(ssc1=S)C(C)(C)N2C(=O)c1ccccc1Br`, the inhibition is reported as 27% (inactive). With `C=CCN1C(=O)/C(=C\c2ccc(-c3ccc(Br)cc3)o2)C(=O)NC1=S` the inhibition was 32% (inactive). With `O=[N+]([O-])c1ccc(N/N=C/c2cc([N+](=O)[O-])ccc2O)cc1` the inhibition was 10% (inactive). `COc1cccc(NC(=O)c2ccc(C(C)(C)C)cc2)c1` was tested, and the inhibition was 11% (inactive). `Oc1ccc(-c2nc(-c3ccccc3)c(-c3cccs3)[nH]2)cc1O` was tested, and the inhibition was 63% (active). With `Cc1ccc(-c2nc(N/N=C/c3ccccc3O)c3ccccc3n2)cc1` the inhibition was 20% (inactive). In the case of `O=C(Cc1cccc2ccccc12)N/N=C/c1cc(Br)c(O)c(Br)c1O`, the inhibition is reported as 0% (inactive). `Cc1cc(C)cc(OCC(=O)Nc2cccc(-c3nc4ccccc4s3)c2)c1` was tested, and the inhibition was 53% (active). For `CC(=O)Nc1ccc(C(=O)Nc2ccc(-c3nc4ccccc4[nH]3)cc2)cc1`, the inhibition was 3% (inactive). `COc1cccc2c1NC(c1ccc(F)cc1)C1CC=CC21` (configuration not stated) was tested, and the inhibition was 35% (inactive). In the case of `CN(c1ccc(C(=O)N2CCN(c3ccccc3)CC2)cc1)S(=O)(=O)c1ccccc1`, the inhibition is reported as 6% (inactive). For `Brc1ccc(-c2nc(-c3ccccc3)c(-c3ccc(Br)cc3)[nH]2)cc1`, the inhibition was 17% (inactive). For `O=C1S/C(=C/c2ccc3c(c2)OCO3)C(=O)N1CN1CCCC1`, the inhibition was 10% (inactive). In the case of `O=C(Nc1ccc(O)cc1)c1ccc2c(c1)C(=O)N(c1ccccn1)C2=O`, the inhibition is reported as 13% (inactive). `O=C(NNC(=O)c1sc2ccccc2c1Cl)Nc1ccc(Cl)cc1` was tested, and the inhibition was 14% (inactive). For `Cc1ccc2oc(-c3ccc(NC(=O)c4ccc(C)c([N+](=O)[O-])c4)cc3)nc2c1`, the inhibition was 0% (inactive). In the case of `Oc1ccccc1C(=S)N1CCOCC1`, the inhibition is reported as 24% (inactive). In the case of `COc1cc2ccccc2cc1C(=O)NC(=S)Nc1cccc(-c2nc3ccccc3s2)c1C`, the inhibition is reported as 15% (inactive). `COC(=O)c1cc(NC(=S)NC(=O)c2ccccc2)cc(C(=O)OC)c1` was tested, and the inhibition was 21% (inactive). With `COc1ccc(NC(=O)C2CC(C)=C(C)CC2C(=O)O)cc1` (configuration not stated) the inhibition was 2% (inactive). `O=C(COc1ccccc1Cl)NNC(=O)c1cc2ccccc2cc1O` was tested, and the inhibition was 6% (inactive). With `O=C(Nc1ccc2ccccc2c1)c1ccccc1Cl` the inhibition was 3% (inactive). `CCOC(=O)c1sc(NC(=O)COc2ccccc2C)c(C(=O)OCC)c1C` was tested, and the inhibition was 19% (inactive). With `COc1ccc(OC(C)C(=O)Nc2ccc(F)cc2)cc1` (configuration not stated) the inhibition was 0% (inactive). In the case of `Brc1ccc(-c2nnnn2-c2ccccc2)cc1`, the inhibition is reported as 12% (inactive). For `O=C(CN1C(=O)c2cccc3cccc(c23)C1=O)NCc1ccc2c(c1)OCO2`, the inhibition was 5% (inactive). For `COc1cc(/C=C2\SC(=Nc3ccc(C)c(Cl)c3)NC2=O)ccc1O`, the inhibition was 47% (inactive). `O=C1NC(=O)N(c2ccc3c(c2)OCO3)C(=O)/C1=C/c1ccc(Sc2ccccc2)o1` was tested, and the inhibition was 0% (inactive). With `CCOc1cc(/C=C2\SC(=S)N(C)C2=O)ccc1O` the inhibition was 22% (inactive). With `COc1cc([N+](=O)[O-])ccc1NC(=O)c1ccc(-c2cc(Cl)ccc2Cl)o1` the inhibition was 60% (active). For `COc1ccc(CNC(=O)CN(c2ccccc2OC)S(=O)(=O)c2ccccc2)cc1`, the inhibition was 9% (inactive). In the case of `CCOC(=O)c1sc(N/N=C/c2ccccc2)nc1C`, the inhibition is reported as 47% (inactive). `COc1ccc(/C=C(\C#N)c2ccc(Cl)cc2)cc1OC` was tested, and the inhibition was 20% (inactive). `Oc1c(C=Nc2ccccc2)sc2ccccc12` was tested, and the inhibition was 4% (inactive). `CCc1ccc2oc(-c3ccc(NC(=O)c4sc5ccccc5c4Cl)cc3)nc2c1` was tested, and the inhibition was 50% (active). With `Oc1c(C=Nc2cccc3nsnc23)cc(Br)c2ccccc12` the inhibition was 5% (inactive). `CC1=C(C(=O)OCC2CCCO2)C(c2cc3c(cc2[N+](=O)[O-])OCO3)C2=C(CCCC2=O)N1` (configuration not stated) was tested, and the inhibition was 6% (inactive). For `COc1ccc(N2N=C(c3ccc(C)cc3)CC2c2cccs2)cc1` (configuration not stated), the inhibition was 6% (inactive). For `N#C/C(=C\c1ccccc1[N+](=O)[O-])C(N)=O`, the inhibition was 0% (inactive). With `O=C1NC(=S)NC(=O)C1=Cc1cccc(OC(=O)c2ccc(Cl)cc2)c1` the inhibition was 30% (inactive). With `COc1ccc(C2CC(=O)C3=C(C2)NC(C)=C(C(=O)OCC(C)C)C3c2cc3c(cc2Cl)OCO3)cc1` (configuration not stated) the inhibition was 10% (inactive). With `COc1ccc(N/C(C)=C/C(=O)ONC(=O)c2ccccc2)cc1` the inhibition was 5% (inactive). In the case of `O=C1NC(=S)S/C1=C/c1cccc(OCc2ccccc2)c1`, the inhibition is reported as 29% (inactive). `Cc1cc(OCC(=O)Nc2ccccn2)cc(C)c1Cl` was tested, and the inhibition was 2% (inactive). For `CCCOc1ccc(C(=O)Nc2ccc3oc(-c4c(F)c(F)c(F)c(F)c4F)nc3c2)cc1`, the inhibition was 14% (inactive). `CCOC(=O)C1=C(C)N=c2s/c(=C\c3ccc(-c4cccc([N+](=O)[O-])c4)o3)c(=O)n2C1c1ccc(C)cc1` (configuration not stated) was tested, and the inhibition was 19% (inactive). With `O=C(N/N=C/c1cccc(/C=N/NC(=O)c2cccnc2)c1)c1cccnc1` the inhibition was 0% (inactive). In the case of `O=C(N/N=C/c1cc([N+](=O)[O-])ccc1Cl)c1ccc(O)c(O)c1`, the inhibition is reported as 63% (active). For `O=[N+]([O-])c1cc([N+](=O)[O-])c(N2CCN(c3ccccc3Cl)CC2)cc1Nc1ccc(Br)cc1`, the inhibition was 5% (inactive). In the case of `O=C(NCCN1CCOCC1)c1cc2nc(-c3ccc(Cl)cc3)cc(C(F)(F)F)n2n1`, the inhibition is reported as 0% (inactive). For `COc1cc(CN2CCN(C3CCCC(C)C3)CC2)cc(OC)c1OC` (configuration not stated), the inhibition was 7% (inactive). In the case of `COc1ccc(CN2C(=O)NC(=O)/C(=C\C=C\c3ccccc3)C2=O)cc1`, the inhibition is reported as 10% (inactive). For `Cc1c(NC(=O)c2cc(Cl)ccc2Cl)cccc1-c1nc2ccccc2s1`, the inhibition was 9% (inactive). `O=C1C2C3C=CC(C3)C2C(=O)N1c1cccc2cccnc12` (configuration not stated) was tested, and the inhibition was 5% (inactive). For `O=C1N=c2ccccc2=C1c1sc(=S)n(-c2ccc(Cl)cc2)c1O`, the inhibition was 0% (inactive). `Cc1ccc(/C=C2/SC(=S)N(CCC(=O)Nc3ccc(Br)cc3)C2=O)cc1` was tested, and the inhibition was 0% (inactive). For `CC(C)(C)C1=CC(C(C)(C)C)=C([N+](=O)[O-])C(=O)C1=O`, the inhibition was 6% (inactive). For `Cc1ccc(N2C(=O)c3cccnc3C2=O)cc1C`, the inhibition was 50% (active). For `O=C(O)COc1ccc(N2C(=O)C=CC2=O)cc1`, the inhibition was 35% (inactive). For `O=C(NNc1ccc([N+](=O)[O-])cc1)c1ccc([N+](=O)[O-])cc1`, the inhibition was 5% (inactive). With `COc1ccc(NC(=O)/C(C#N)=C/c2cccc(O)c2)cc1` the inhibition was 12% (inactive). For `CC(=O)CSc1nc(-c2ccccc2)c(-c2ccccc2)o1`, the inhibition was 50% (active). In the case of `CCOC(=O)C1=C(C)N=c2s/c(=C\c3ccc(-c4ccc([N+](=O)[O-])cc4)o3)c(=O)n2C1c1ccc2c(c1)OCO2` (configuration not stated), the inhibition is reported as 41% (inactive). With `O=C1NC(=O)C(=Cc2cn(-c3ccccc3)nc2-c2ccc(Cl)cc2)C(=O)N1` the inhibition was 41% (inactive). With `N#Cc1c(/N=C/c2cc(Br)ccc2Br)sc2c1CCCC2` the inhibition was 15% (inactive). In the case of `CSc1nc2ccccc2n1CCOc1ccc(C)cc1`, the inhibition is reported as 8% (inactive). In the case of `CCN1C(=O)/C(=C2\SC(=S)N(CC(=O)O)C2=O)c2ccccc21`, the inhibition is reported as 7% (inactive). For `Cc1ccc(Cl)cc1NC(=O)c1ccc(CN(c2ccccc2)S(C)(=O)=O)cc1`, the inhibition was 10% (inactive). With `CCOC(=O)C1=C(C)N=c2s/c(=C\c3ccc(-c4ccc(C)c([N+](=O)[O-])c4)o3)c(=O)n2C1c1ccc2c(c1)OCO2` (configuration not stated) the inhibition was 8% (inactive). `Cc1cccc(-n2c(O)c(/C=C3\C=CC=N3)c(=O)[nH]c2=S)c1` was tested, and the inhibition was 11% (inactive). For `Cc1cccc(NC(=S)NC(=O)/C=C/c2ccccc2)c1`, the inhibition was 6% (inactive). For `CCOC(=O)c1c(NC(=O)COc2ccc(Cl)cc2)sc2c1CCN(C(=O)OCC)C2`, the inhibition was 38% (inactive).
